Experimental findings from PubChem BioAssay AID1063 (University of Pittsburgh Molecular Library Screening Center, 2008) are described below.

Out of some 200,000 compounds screened, about 18,000 (9%) were called active. The sample holds actives, similar compounds and a random draw of the others, so the mix is not that of the screen. No stated cut-off is given here; in the data, active means inhibition above about 50%; inactive means the rest.

The assay is described as follows: antileishmanial activity against promastigotes – primary screen (AID 1063).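 Further: promastigotes grown with compound for 44 hours at 28 °C.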 The note with it: Leishmania major promastigotes, resazurin fluorescence viability; at 10 µM; stronger effect = higher value. (Resazurin is reduced to fluorescent resorufin, in cell work by metabolically active cells.)
`O=C(c1cn(-c2ccccc2)nc1-c1cc2ccccc2oc1=O)N1CCOCC1`: the inhibition was -2.51% (inactive).

For the molecule `CS(=O)(=O)Nc1cccc(C2=NN(S(=O)(=O)c3ccccc3)C(c3cccs3)C2)c1` (stereo not given), the inhibition is 90.1% (active).

Regarding `Cc1nc(N2CCCCC2)sc1C=O`, the inhibition is 6.31% (inactive).

On to `Cn1c(=O)c2c(nc(N/N=C/c3cccs3)n2Cc2ccc(Br)cc2)n(C)c1=O`, for which the inhibition was 60.3% (active).

With `COC(=O)Cn1c2ccc(C)cc2c2nc(C)sc21`, the inhibition is -6.29% (inactive).

Turning to `CC1=C(C(=O)Nc2cc(C)ccn2)C(c2cnn(C)c2)C2=C(CC(c3ccccc3)CC2=O)N1` (stereo not given), the inhibition was 1% (inactive).

Take `CCOC(=O)CN(Cc1ccc(OC)c(OC)c1)S(=O)(=O)c1ccc(OC)cc1`: the inhibition was 0.46% (inactive).

Consider `CCOc1ccc(CN(Cc2ccco2)S(=O)(=O)c2ccc(-n3cnnn3)c(OC)c2)cc1`, for which the inhibition is 95.5% (active).

For the molecule `COc1ccc(OC)c(Cc2nnc(CCC(=O)NC3CCCC3)o2)c1`, the inhibition is -0.8% (inactive).

As for `CCCC(=O)OCC(=O)Nc1cc(Cl)ccc1[N+](=O)[O-]`, the inhibition was -6.12% (inactive).

On to `COc1ccc(/C=C(\NC(=O)c2ccc(OC)c(OC)c2)C(=O)NCCc2c[nH]c3ccccc23)cc1`, for which the inhibition is 16% (inactive).

As to `COc1ccc(OC)c(NC(=S)N2CCc3ccccc3C2)c1`, the inhibition was 5.86% (inactive).

For the molecule `CCOC(=O)C1=C(CC)OC(N)=C(C#N)C1c1ccc(F)cc1F` (stereo not given), the inhibition is 11.4% (inactive).

Consider `Cc1ccc(C(=O)NCC2CCCO2)o1` (stereo not given), for which the inhibition was -4.63% (inactive).

Regarding `O=C(/C=C/Sc1ncn[nH]1)c1ccc(Cl)cc1`, the inhibition was 100% (active).

In the case of `CCC(=O)/C=C1\Sc2ccccc2N1CC`, the inhibition was 3.43% (inactive).

`Cc1cccc(OCC(=O)Nc2ccccc2F)c1`: the inhibition was 8.74% (inactive).

On to `Cc1cccc2cc(C#N)c(N3CCCC3)nc12`, for which the inhibition was 4.74% (inactive).

On to `O=S(=O)(c1ccccc1)c1nc(-c2ccccc2F)oc1NCc1cccnc1`, for which the inhibition was 0.99% (inactive).

As to `O=C(COC(=O)Cn1cnc2ccccc2c1=O)NCc1ccccc1Cl`, the inhibition is 1.11% (inactive).

With `O=c1[nH]c(CN2CCOCC2)nc2cc(Cl)ccc12`, the inhibition is -9.96% (inactive).

In the case of `CC(C)NC(=S)NN=C1CCCCCCCCCCC1`, the inhibition was 18.9% (inactive).

With `Cc1ccc(S(=O)(=O)N2CCN(Cc3cccc(C)c3O)CC2)cc1`, the inhibition was -1.84% (inactive).

As to `COC(=O)C1=C(C)NC(=O)CC1c1ccccc1OC` (stereo not given), the inhibition was -5.13% (inactive).

In the case of `O=C(/C=C/c1cccs1)c1cc(Cl)ccc1OC(=O)N1CCOCC1`, the inhibition was 100% (active).

In the case of `Cc1cccc(C(=O)N2CCC(c3nc4ccccc4s3)CC2)c1`, the inhibition is -2.51% (inactive).

With `CC(=O)c1ccc2c(c1)c1ccccc1n2CC(C)C`, the inhibition was 9.99% (inactive).

Turning to `NC(=O)COC(=O)/C=C/c1ccc2ccccc2n1`, the inhibition was 8.85% (inactive).

With `CNC(=S)Nc1ccc([N+](=O)[O-])cc1`, the inhibition was 6.53% (inactive).

For `S=C(Nc1ccc(Br)cc1Cl)NC1CCN(Cc2ccccc2)CC1`, the inhibition was 90.3% (active).

With `Cn1cnnc1SCC(=O)Nc1ccc(N2CCOCC2)cc1`, the inhibition was -5.65% (inactive).

Regarding `COC(=O)Cn1cc(/C=C/[N+](=O)[O-])c2ccccc21`, the inhibition was 27.7% (inactive).

In the case of `Cc1ccccc1CN1CCN(CC(=O)NCc2ccccn2)C1=O`, the inhibition is -4.22% (inactive).

Regarding `COc1ccc(CCNc2cc(C)nc3c(-c4ccc(Cl)cc4)c(C)nn23)cc1OC`, the inhibition is 76.3% (active).

As to `C1CC1Cc1noc(CN2CCN(CC3CC3)CC2)n1`, the inhibition is 15.8% (inactive).

`CC(C)OCCCNc1ncnc2c1[nH]c1ccc(F)cc12`: the inhibition was 36.3% (inactive).

Turning to `COc1ccc(-c2nc(N)sc2C2(O)C(=O)Nc3c(Br)cc(F)cc32)cc1OC` (stereo not given), the inhibition is -2.63% (inactive).

As for `COc1cccc(OC)c1C(=O)OCC(=O)/C(C#N)=C(\C)N`, the inhibition is -3.93% (inactive).

Consider `CCc1cccc(CC)c1NC(=S)NCc1ccc2[nH]c(C)cc2c1`, for which the inhibition is 94.4% (active).

Regarding `COc1ccc(-n2c(SCC(=O)NCc3cccs3)nnc2-c2ccoc2C)cc1`, the inhibition is 5.39% (inactive).

As to `CN(C)CCCN1C(=O)CSC1c1ccc([N+](=O)[O-])cc1` (stereo not given), the inhibition was 46.8% (inactive).

Regarding `CC1=NNC(=O)C1CCC(=O)N/N=C\c1ccc(Cl)c(Cl)c1` (stereo not given), the inhibition was -3.71% (inactive).

Regarding `CCOC(=O)c1cnc(-n2nc(C)cc2C)nc1Nc1cccc(C(C)=O)c1`, the inhibition is 4.22% (inactive).

Turning to `O=[N+]([O-])c1ccc(N/N=C2/CCCCC2c2ccccn2)c([N+](=O)[O-])c1` (stereo not given), the inhibition was 2.5% (inactive).

On to `CCOC(=O)N/N=C/c1cccnc1`, for which the inhibition is 1.46% (inactive).

Take `N#Cc1ccccc1-n1c(N)c(C(=O)N2CCCC2)sc1=S`: the inhibition is 52.1% (active).

As to `c1ccc2c(c1)OCCOCCOCCO2`, the inhibition was -1.98% (inactive).

`O=C(N/N=C/c1ccccn1)c1ccc(S(=O)(=O)N2CCCCCC2)cc1`: the inhibition was -3.79% (inactive).

`CC1(C)CC(=O)CC2(C1)NCC(c1ccccc1Cl)c1c2[nH]c2ccccc12` (stereo not given): the inhibition is 53.5% (active).

`CS(=O)(=O)Nc1ccc(C2=NN(S(C)(=O)=O)C(c3cccs3)C2)cc1` (stereo not given): the inhibition was 0.6% (inactive).

Turning to `Cc1ccc(-c2csc(NC(=O)Cn3[nH]c(=O)c4ccccc4c3=O)n2)cc1`, the inhibition was 5.27% (inactive).

With `O=C(N/N=C/c1ccc(Cl)cc1)c1nc2ccc([N+](=O)[O-])cc2c(=O)[nH]1`, the inhibition is 13.4% (inactive).

Take `CC1(c2ccccc2)CC(C)(C)N(C(=O)c2cc([N+](=O)[O-])cc([N+](=O)[O-])c2)c2ccccc21` (stereo not given): the inhibition was 99.6% (active).

Consider `CCC(O)CNc1nc(-n2nc(C)cc2C)nc2sc3c(c12)CC(C)(C)OC3` (stereo not given), for which the inhibition is 9.97% (inactive).

Turning to `O=C(COC(=O)c1ccc(O)cc1)Nc1nccs1`, the inhibition is 3.69% (inactive).

On to `Cc1cc(C)n(Cc2cnc(N3CCOCC3)s2)n1`, for which the inhibition is 0.31% (inactive).

As for `CCOC(=O)C(=CNc1cccc(C)n1)C(=O)OCC`, the inhibition is -3.94% (inactive).

As for `CCOC(=O)CSc1nnc(NC(=O)c2cccc(S(=O)(=O)N3CCCC3)c2)s1`, the inhibition is -6.49% (inactive).

With `CCOc1ccc(-n2cnnn2)cc1S(=O)(=O)N1CCC(C)CC1C` (stereo not given), the inhibition was -5.29% (inactive).

In the case of `Cc1cc(C(=O)OCC(=O)N2c3ccccc3NC(=O)C2(C)C)c(C)n1-c1ccccc1`, the inhibition is 21.6% (inactive).

In the case of `CO/N=C/c1cn(-c2ccc(Cl)cc2)nn1`, the inhibition is -1.77% (inactive).

With `COc1ccc(CCNC(=O)Cn2c(=O)n(CC3CCCO3)c(=O)c3ccccc32)cc1OC` (stereo not given), the inhibition was -4.82% (inactive).

As for `COc1ccc(S(=O)(=O)Nc2ccc(O)c(Sc3nc4ccccc4s3)c2)cc1`, the inhibition is 2.71% (inactive).

Consider `Cc1cc(O)c(NC(=O)c2ccc(C)c([N+](=O)[O-])c2)cc1C`, for which the inhibition was 1.25% (inactive).

As for `CCOC(=O)c1ccc(NC(=O)CSc2nnc(COc3ccccc3OC)n2C)cc1`, the inhibition is 89% (active).

`Cc1cccc(C)c1OCC(O)CN1CCCCC1` (stereo not given): the inhibition is -0.13% (inactive).

As to `COc1cccc2sc(N(CCCN(C)C)C(=O)C(c3ccccc3)c3ccccc3)nc12`, the inhibition was 94.5% (active).

As to `S=c1[nH]nc(-c2ccccc2)n1/N=C/c1c[nH]c2ccccc12`, the inhibition was 54.7% (active).

As to `Cc1cccc(-n2c(N)cc(=O)nc2SC(C)C(=O)NC2CCCCC2)c1` (stereo not given), the inhibition is 55.9% (active).

With `COc1ccc(/C=C/C(=O)OCC(=O)Nc2cccc(Oc3ccccc3)c2)c(OC)c1`, the inhibition was -2.55% (inactive).

As to `CCOC(=O)Cc1csc(NC(=O)CSc2ccc(Br)cc2)n1`, the inhibition is 77.7% (active).

Take `COc1ccc(C)cc1S(=O)(=O)N(CC(=O)Nc1cccc([N+](=O)[O-])c1)c1ccc(C)cc1`: the inhibition was 30.9% (inactive).

With `COC(=O)C1=C(C)N(c2ccc(C)cc2)/C(=C/c2ccc(O)cc2)C1=O`, the inhibition is 97.8% (active).

`CS(=O)(=O)c1ccc2nc(NC(=O)c3ccc(Cl)nc3)sc2c1`: the inhibition is 3.2% (inactive).

Consider `CCSc1ccccc1C(=O)Nc1ccc2c(c1)OCO2`, for which the inhibition was 7.96% (inactive).

Turning to `COc1ccc(Cl)cc1C(=O)NCC#N`, the inhibition was -4% (inactive).

On to `CN1CCN(C(c2cc3cc4c(cc3[nH]c2=O)OCCO4)c2nnnn2C2CCCC2)CC1` (stereo not given), for which the inhibition was -6.88% (inactive).

As to `c1ccc(C(c2ccccc2)N2CCN(Cc3nnnn3C3CCCCC3)CC2)cc1`, the inhibition was 9.22% (inactive).

As for `CC(NC(=S)Nc1ccc(OC(F)F)cc1)c1ccc(F)cc1` (stereo not given), the inhibition is 36.8% (inactive).

Consider `Cc1cccc(C(=O)Nc2ccccc2C(=O)NCc2cccnc2)c1`, for which the inhibition was -3.01% (inactive).

For `Cc1ccc(-c2csc(NNC(=O)c3ccccc3)n2)cc1`, the inhibition is 16.8% (inactive).

Consider `N#Cc1ccc(CSc2nnc3ccccn23)cc1`, for which the inhibition was -3.72% (inactive).

Consider `c1ccc(C2CCC(N3CCC(N4CCCCC4)CC3)CC2)cc1` (stereo not given), for which the inhibition is 92.2% (active).

Turning to `O=C(Nc1cccc(O)c1)c1ccc(C(=O)c2ccccc2)o1`, the inhibition was 26.7% (inactive).

Take `CCCCc1nc(NCc2ccccc2)c(C#N)c2c1CCCC2`: the inhibition is 40.6% (inactive).

Turning to `O=C(c1ccc(F)cc1)N1CCCC(c2nc(-c3cccs3)no2)C1` (stereo not given), the inhibition is 5.3% (inactive).

Take `Cc1cccc(NC(=S)NCCc2ccc(F)cc2)c1C`: the inhibition is 28.5% (inactive).

`O=C(CCN1C(=O)/C(=C/c2cccs2)SC1=S)NNC(=O)c1cccc(O)c1`: the inhibition was -5.28% (inactive).

With `CC(C)(C)NC(=O)NC(=O)COC(=O)C1(C)CC1(Cl)Cl` (stereo not given), the inhibition was 0.27% (inactive).

As for `Cc1ccc(OCCCC(=O)NC(C)c2ccccc2)c(C)c1` (stereo not given), the inhibition is 11.7% (inactive).

With `Cc1[nH]c2ccccc2c1C(=O)COC(=O)c1c(-c2ccccc2)noc1C`, the inhibition is 95.7% (active).

Take `COc1ccc(O)c(C=Nc2cc(C)on2)c1`: the inhibition was -9.53% (inactive).

For `Cc1nc(NC(=O)c2cccc(Cl)c2)sc1-c1csc(Nc2cccc(Cl)c2)n1`, the inhibition is 6.25% (inactive).

On to `COc1cccc(C(=O)Nc2cccnc2)c1OC`, for which the inhibition is -4.33% (inactive).

For the molecule `COc1ccc(CN(Cc2ccco2)S(=O)(=O)c2ccc(S(=O)(=O)N3CCCC3)cc2)cc1`, the inhibition is -4.09% (inactive).

Usually inhibition stands for the relative decrease from the control value, in per cent.
